One may read the residual activity as the signal under treatment as a percentage of the control signal.

Sequence of Serine/threonine-protein kinase Nek6 (Homo sapiens) (Q9HC98 whole entry): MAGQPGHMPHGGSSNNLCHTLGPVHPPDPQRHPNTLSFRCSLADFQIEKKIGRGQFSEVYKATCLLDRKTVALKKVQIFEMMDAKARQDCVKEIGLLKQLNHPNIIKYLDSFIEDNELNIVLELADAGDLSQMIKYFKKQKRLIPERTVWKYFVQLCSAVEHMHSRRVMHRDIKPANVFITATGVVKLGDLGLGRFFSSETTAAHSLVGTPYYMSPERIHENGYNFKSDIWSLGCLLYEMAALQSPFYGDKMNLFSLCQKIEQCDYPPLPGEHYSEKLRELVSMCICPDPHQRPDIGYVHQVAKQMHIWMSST

The target in one experiment is Ribosomal protein S6 kinase beta-1 (Homo sapiens) (UniProt P23443). The settings on record: at 10 µM.
Sequence of Ribosomal protein S6 kinase beta-1 (Homo sapiens) (P23443 whole entry, looked up): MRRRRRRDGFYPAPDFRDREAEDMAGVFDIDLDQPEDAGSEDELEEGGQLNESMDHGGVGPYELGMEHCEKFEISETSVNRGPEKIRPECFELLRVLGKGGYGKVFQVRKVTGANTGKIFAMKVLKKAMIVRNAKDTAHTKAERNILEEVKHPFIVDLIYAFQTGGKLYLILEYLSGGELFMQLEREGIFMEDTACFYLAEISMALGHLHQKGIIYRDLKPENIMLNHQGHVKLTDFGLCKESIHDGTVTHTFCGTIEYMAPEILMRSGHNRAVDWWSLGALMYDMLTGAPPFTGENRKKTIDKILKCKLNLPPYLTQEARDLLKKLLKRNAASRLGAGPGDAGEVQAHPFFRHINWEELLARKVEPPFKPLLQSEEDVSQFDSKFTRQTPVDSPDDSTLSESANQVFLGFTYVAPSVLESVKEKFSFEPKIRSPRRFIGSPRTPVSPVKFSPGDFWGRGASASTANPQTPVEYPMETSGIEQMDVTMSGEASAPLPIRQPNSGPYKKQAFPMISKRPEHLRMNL
As to `c1cc(-c2cnn3cc(-c4ccc(OCCN5CCCCC5)cc4)cnc23)ccn1`, the residual activity was 34%.
Consider `N/C(=N\[N+](=O)[O-])N/N=C\c1ccc(-c2cccc([N+](=O)[O-])c2)o1`, for which the residual activity was 62%.
Take `O=c1[nH]c2ccccc2n1C1CCN(Cc2ccc(-c3nc4cc5[nH]cnc5cc4nc3-c3ccccc3)cc2)CC1`: the residual activity is 56%.
Consider `O=C1Nc2ccc3ncsc3c2/C1=C/c1c[nH]cn1`, for which the residual activity was determined as 8%.
Consider `COc1cc(OC)c(/C=C2\C(=O)Nc3ccccc32)c(OC)c1`, for which the residual activity is 63%.
As for `CC(C)[C@H](CO)Nc1nc(Nc2cccc(Cl)c2)c2ncn(C(C)C)c2n1`, the residual activity is 64%.
Same read-out and setting: with `CCc1nc(-c2ccc(OC)cc2)[nH]c1-c1ccncc1` the figure was 62%.
Still for that read-out and setting: next, `COC(=O)[C@@]1(O)C[C@H]2O[C@]1(C)n1c3ccccc3c3c4c(c5c6ccccc6n2c5c31)C(=O)NC4`: 1%.
Same read-out and setting: next, `COc1cc2ncnc(Nc3ccc(OCc4ccccc4)cc3)c2cc1OC`: 53%; `C[S+]([O-])c1ccc(-c2nc(-c3ccc(F)cc3)c(-c3ccncc3)[nH]2)cc1` (stereo not given): 87%; `CC(C)(C)c1cc(C=C(C#N)C#N)cc(Br)c1O`: 42%.
Regarding `O=[N+]([O-])/C=C/c1ccc2c(c1)OCO2`, the residual activity was 87%.
In the case of `CCn1cnc2c(Nc3cccc(Cl)c3)nc(N[C@@H]3CCCC[C@@H]3N)nc21`, the residual activity was found to be 32%.
`O=C1NC(=O)c2c1c1c3ccccc3n3c1c1c2c2ccccc2n1C1CCC3O1`: the residual activity turned out to be 31%.
Turning to `O=C1c2ccccc2-c2nc3nnnn3nc21`, the residual activity was determined as 64%.
Regarding `COc1ccc2c(c[n+](C)c3c4cc5c(cc4ccc23)OCO5)c1OC`, the residual activity worked out at 63%.

The next experiment has as its target Serine/threonine-protein kinase Nek6 (Homo sapiens) (UniProt Q9HC98). The conditions noted are these: at 1 µM.
As for `c1cc(-c2cnn3cc(-c4ccc(OCCN5CCCCC5)cc4)cnc23)ccn1`, the residual activity is 118% (inactive).
For `O=c1[nH]c2ccccc2n1C1CCN(Cc2ccc(-c3nc4cc5[nH]cnc5cc4nc3-c3ccccc3)cc2)CC1`, the residual activity is 109% (inactive).
For `O=C1Nc2ccc3ncsc3c2/C1=C/c1c[nH]cn1`, the residual activity was 80% (inactive).
As to `CC(C)[C@H](CO)Nc1nc(Nc2cccc(Cl)c2)c2ncn(C(C)C)c2n1`, the residual activity is 117% (inactive).
Consider `CCc1nc(-c2ccc(OC)cc2)[nH]c1-c1ccncc1`, for which the residual activity is 116% (inactive).
As to `COC(=O)[C@@]1(O)C[C@H]2O[C@]1(C)n1c3ccccc3c3c4c(c5c6ccccc6n2c5c31)C(=O)NC4`, the residual activity is 104% (inactive).
Consider `C[S+]([O-])c1ccc(-c2nc(-c3ccc(F)cc3)c(-c3ccncc3)[nH]2)cc1` (stereo not given), for which the residual activity is 112% (inactive).
The same measure, in the same setting: with `CC(C)(C)c1cc(C=C(C#N)C#N)cc(Br)c1O` the figure was 117% (inactive).
`CN[C@@H]1C[C@H]2O[C@@](C)([C@@H]1OC)n1c3ccccc3c3c4c(c5c6ccccc6n2c5c31)C(=O)NC4`: the residual activity is 75% (inactive).

For the origin of these results see ChEMBL document CHEMBL2218924, “A broad activity screen in support of a chemogenomic map for kinase signalling research and drug discovery” (Biochem J, 2013).
